Out of some 48,000 compounds screened, about 13,000 (27%) showed an effect of 50% or more. This is one part of the list.
What follows are compounds tested on Wolbachia pipientis (assay: Anti-Wolbachia Cell-Based Screen). Conditions: 5 µM.
Type: functional
Set-up: scale not given: in the data most compounds retested in dose-response had high values

Row | Compound | Percent Effect [%]
1 | Cc1ccccc1CN1CCC2(CC1)CN(S(=O)(=O)c1ccccc1)C2.O=C(O)C(F)(F)F | -17.23
2 | CC(=O)c1cccc(NC(=O)CN2CCCC(C3OCCO3)C2)c1 (stereo not drawn) | 1.142
3 | Cc1ccc(CNC(=O)C2CCN(C(=O)c3ccccc3)CC2)n1C | -7.91
4 | C[C@@H]1CN(C(=O)c2ccncc2)CC[C@@]1(O)C1CCOCC1 | -11.61
5 | CN(C)CCN1CCOCC2(CCCN(C(=O)c3cccn3C)C2)C1.O=C(O)C(F)(F)F.O=C(O)C(F)(F)F (stereo not drawn) | -8.448
6 | Cn1cc(-c2ccc(C3CCCCN3Cc3cccnc3)cn2)cn1 (stereo not drawn) | 97.17
7 | CCNC(=O)C(C)NC(=O)Nc1ccccc1Cl (stereo not drawn) | -14.58
8 | CN1CCC(C(=O)N2CCC(=Cc3cccc(F)c3)CC2)CC1=O (stereo not drawn) | -1.128
9 | Cc1cnc2c(c1NCc1ccncc1)c(=O)n(C)c(=O)n2C | -24.16
10 | CNc1cc2c(nn1)CCN(C(=O)c1ccc3c(c1)CCC3)C2 | 114.4
11 | CCC(C)NC(=O)CN1CCC2(CC1)OCCO2 (stereo not drawn) | 3.422
12 | CC1Cc2ccccc2N1C(=O)Cn1nc(-c2cccs2)ccc1=O (stereo not drawn) | 148.6
13 | CC(c1nccs1)N(C)Cc1ccc(CCC(C)(C)O)cc1 (stereo not drawn) | -1.522
14 | c1nc(CCNc2nc(C3CC3)nc3c2CCNCC3)c[nH]1 | 9.275
15 | Cc1ccc(CNC(=O)Cn2c(=O)c3cccnc3n2C)cc1F | 105.8
16 | CN(C)C(=O)N[C@H]1CN(Cc2ccc3c(c2)OCO3)[C@@H]2CCCO[C@H]12.O=C(O)C(F)(F)F | 93.48
17 | CCn1nnc2c1C(COC)CN(Cc1ccco1)C2 (stereo not drawn) | 114.9
18 | COc1ncc(C(=O)N2CCC(c3nc(C)n4ccsc34)CC2)cn1 | 120.4
19 | Nc1ccnc(C(=O)N2CCCC3(CCC(=O)N(C4CCCC4)C3)C2)c1 (stereo not drawn) | 1.558
20 | CCn1ccc(C(=O)N(C)Cc2cnn(-c3cccc(OC)c3)c2)n1 | -12.09

Row | Compound | Percent Effect [%]
21 | CCCc1nccn1CCn1cnc2ccsc2c1=O | -10.48
22 | COC(=O)N1CCCC(C(=O)N(C)C)C1 (stereo not drawn) | 5.213
23 | C/C(=C\c1ccccc1)CN1CCCC(c2nnc3n2CCNCC3)C1.Cl (stereo not drawn) | 87.16
24 | Cc1oncc1C(=O)N1CC[C@@H]2[C@@H]1CC(=O)N2Cc1cccnc1.O=C(O)C(F)(F)F | 95.81
25 | Cc1ncoc1C(=O)N1C[C@@H]2COC[C@]2(c2nnc(C3CC3)o2)C1 | 19.81
26 | Cc1cc(NC(=O)CN(C)C2CCCN(c3cccnn3)C2)on1 (stereo not drawn) | 99.52
27 | Cc1cc(NC(=O)NCC(CC(C)C)N2CCOCC2)n(C)n1 (stereo not drawn) | 103.9
28 | O=C(NCC1(O)CCOCC1)c1ccn(-c2ccccc2F)n1 | -4.813
29 | CC(=O)Nn1c(C)cc(CN2CCC(c3ccncc3)CC2)c1C | -4.141
30 | O=C(O)[C@]12CCCN(Cc3ccncc3)[C@@H]1CCN(c1cnccn1)C2 | 15.13
31 | Cc1ccccc1CN(C)C(=O)CN1CCCC(Cn2cncn2)C1 (stereo not drawn) | 113.1
32 | COc1cnc(N2CCC(Oc3ccccc3OC)(C(=O)O)CC2)nc1 | -8.18
33 | CN(C)C(=O)CO[C@H]1CN(Cc2ccoc2)[C@@H]2COC[C@H]12.O=C(O)C(F)(F)F | 107.9
34 | O=C(COC(=O)Cc1cccs1)NCc1cccc(NC(=O)C2CC2)c1 | 2.841
35 | CC(C)(C)OC(=O)N[C@H]1CCN(C(=O)c2cc(Cl)c[nH]2)C1 | -15.92
36 | Cc1cccc(CNC2CCCc3c2cnn3C)c1.Cl (stereo not drawn) | 0.5584
37 | Cc1cc(C(=O)N2CCCS2(=O)=O)c(C)o1 | 122.2
38 | Cc1nc(CCN(C)C(=O)CN2C(=O)OC[C@@H]2c2ccccc2)no1 | 2.107
39 | O=C(CCCC1CCCC1)NS(=O)(=O)CC1CC1 | 4.87
40 | Cc1ccc(C)c(-n2nnnc2SCN2CCCCC2=O)c1 | -6.055

Row | Compound | Percent Effect [%]
41 | CC(=O)N[C@@H]1C[C@H](Cc2ccccc2)O[C@H](c2ccc(C(=O)O)cc2)C1 | -2.466
42 | Cc1cc(C)c2c(c1)C(NCc1nnc3n1CCC3)CCCO2 (stereo not drawn) | -14.27
43 | COCCC(=O)N1CCC(c2noc3nc(C)cc(C(F)(F)F)c23)CC1 | 3.825
44 | CC(C)N(CC(N)=O)CC(=O)NCCc1c(F)cccc1F | 4.922
45 | Cc1csc2c(N3CCC(NCCCc4cnn(C)c4)CC3)ncnc12 | -7.863
46 | CCc1ncc2c(n1)CN(C(C(N)=O)c1ccccc1)CC2 (stereo not drawn) | -0.2058
47 | O=S(=O)(c1ccc(Cl)cc1)N1CCN(CCCn2ccnc2)CC1 | -9.759
48 | CCN(CC)CCSc1nnc(N2CCN(c3ccccc3)CC2)s1 | -12.7
49 | COc1ccc(C(=O)O)cc1-c1cccc2c1CCNC2 | 99.52
50 | N#Cc1ncn(CCC(=O)Nc2cccc(Cl)c2)n1 | 93.03
51 | O=S(=O)(N1CCOCC1)N1CCCCC1CCc1ccc(O)cc1 (stereo not drawn) | 2.652
52 | COc1ccc(C)cc1C(C)NC(=O)NCCCn1cncn1 (stereo not drawn) | 6.959
53 | Cc1ccc(CC(=O)NCCCNS(C)(=O)=O)cc1 | 4.317
54 | Cc1cc(NCC(=O)N(C)C)c(C(N)=O)cc1F | 4.75
55 | COCCN(C)C[C@H]1C[C@H](CO)CN(C(=O)c2ccc(=O)n(C)c2)C1 | 90.72
56 | CC(C)N1c2sc(-c3ccccc3)nc2CC1C(=O)NCCCO (stereo not drawn) | 3.342
57 | c1cnn(CC2CN(Cc3csc(-c4ccsc4)n3)CCO2)c1 (stereo not drawn) | -6.772
58 | CN1CCN(Cc2cn3c(n2)CN(C(=O)N2CCCC2)CC3)CC1 | -9.344
